Screening results as filed in PubChem BioAssay.
Hits are enriched below; roughly 3.7% of the tested compounds scored in any of these assays.
D3 antag: blocks the human D3 dopamine receptor | P35462 | D3R cells, DiscoveRx beta-arrestin luminescence, antagonist mode; hits give low values | max response, negative = inhibition, % | 360,000 tested, 2.5% active; in the data active = max response below about -50%; inconclusive = no clear call, values can overlap the other calls; also: % is scaled to controls: 0 for no effect and ±100 for the full control effect
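Cells expressing the human receptor were seeded at 1500 cells/well, incubated overnight at 37 degrees C in 5% CO2, then exposed to library compounds with dopamine controls for 90 minutes at 37 degrees C before luminescent detection.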
B2AR arrestin: recruits beta-arrestin to the human beta2-adrenergic receptor; P07550; beta-arrestin recruitment to beta2AR, cell-based reporter; Potency, µM (doses to about 46.1 µM), without a hit: top-dose activation, hits mostly activators; 330,000 tested, 0.02% active;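 also: potency is read from the fitted curve at half-maximal effect; 0% = DMSO controls and full agonism = EC100 isoproterenol or metaproterenol; nearly all actives have a fitted effect of over 65% in size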
Target sequence (P07550 whole entry, looked up): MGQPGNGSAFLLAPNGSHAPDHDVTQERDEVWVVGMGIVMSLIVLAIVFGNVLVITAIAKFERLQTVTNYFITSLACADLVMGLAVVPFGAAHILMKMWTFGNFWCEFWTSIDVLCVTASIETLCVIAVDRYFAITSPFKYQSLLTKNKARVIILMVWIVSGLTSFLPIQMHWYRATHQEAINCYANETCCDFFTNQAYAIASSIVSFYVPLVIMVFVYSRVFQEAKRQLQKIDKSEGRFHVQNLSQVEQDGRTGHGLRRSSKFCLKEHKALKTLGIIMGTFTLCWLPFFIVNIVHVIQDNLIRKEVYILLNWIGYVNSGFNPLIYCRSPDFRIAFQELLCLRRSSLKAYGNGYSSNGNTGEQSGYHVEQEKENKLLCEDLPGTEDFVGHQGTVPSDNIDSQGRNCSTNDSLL
PTHR1 ag: agonists of human PTHR1 parathyroid hormone receptor. Q03431. HEK293 GP2 PTHR1 cells, GloSensor cAMP luminescence, 1 h. Potency, µM (doses to about 115 µM), for inactives: top-dose activation, actives largely listed as activators. 410,000 tested, 0.075% active. AID 743266; also: potency is read from the fitted curve at half-maximal effect; nearly all actives have a fitted effect of over 55% in size
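HEK-293-derived GP2 cells expressing PTHR1 and a GloSensor cAMP reporter, 3,000/well, plated overnight, given luciferin plus IBMX (each 0.5 mM as added) for 1 h at 37 °C, then compound for 1 h at 37 °C. Luminescence was read after 15 min at room temperature.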
RGS4 inh: blocks human RGS4-accelerated GTP hydrolysis; Transcreener GDP fluorescence polarization, RGS4-accelerated GTP hydrolysis; Potency, µM (titrated, usually from 114 µM), for the others: at the top dose activity change, negative = inhibition, actives largely listed as inhibitors; P49798; 390,000 tested, 0.039% active; also: potency is read from the fitted curve at half-maximal effect; % is scaled to controls: 0 for no effect and ±100 for the full control effect; nearly all actives have a fitted effect of over 75% in size
Target sequence (P49798 whole entry, looked up): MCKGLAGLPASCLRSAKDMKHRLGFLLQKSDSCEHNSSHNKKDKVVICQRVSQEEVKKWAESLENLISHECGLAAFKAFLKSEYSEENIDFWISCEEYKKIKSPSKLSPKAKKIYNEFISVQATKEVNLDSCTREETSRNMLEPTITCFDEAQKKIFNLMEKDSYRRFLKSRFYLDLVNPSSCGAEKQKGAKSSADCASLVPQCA
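MLSMR compounds (23 nl, pin-transferred) preincubated 10 min at room temperature with a 500nM (2x) first reagent, then RGS4 at 900nM (2x) plus Transcreener GDP mix added; fluorescence polarization (620/688 nm) read before and after 90 min at 30 °C.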
BRCA1 expr act: increases BRCA1 expression; MCF7-BRCA1-FFLuc reporter, luminescence, 48 h; response scale: scaled: vehicle 0%, 10 µM genistein 100%; Potency, µM (titrated, usually from 46.1 µM), for inactives: at the top dose activation, most hits filed as activators; 380,000 tested, 1.1% active; AID 624202; also: potency is read from the fitted curve at half-maximal effect; nearly all actives have a fitted effect of over 80% in size
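Using MCF7 cells harboring a BRCA1 firefly luciferase reporter, plated 2 h before compound pinning, the screen measured luminescence after 48 h incubation. Responses were normalized to DMSO and 10 microM genistein, then fitted for concentration-effect.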
D3 ag: agonists of human D3 dopamine receptor. P35462. 410,000 tested, 0.58% active. max activation, %. D3R DiscoveRx beta-arrestin cells, luminescence, 90 min. AID 652048; in the data active = max activation above about 30%; also: 0% is about no effect
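Cells at 1500/well, incubated overnight, then treated with pinned compounds (dopamine as control) for 90 min at 37 degrees C. DiscoveRx reagent added for 30 - 60 minutes at room temperature; luminescence read.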
Numbers without * were called inactive; i = inactive; ? = inconclusive; . = no result given; [ ] = another dose, or the depositor's remark. Unless noted, calls follow the shape of the dose curve; as a rule, active = well fitted curve in the direction sought with a large enough effect; inconclusive = small, poorly fitted or top-dose-only effect, or another doubt; inactive = no such curve, though single readings can be large; an effect the other way counts as inactive or inconclusive.

SMILES | D3 antag | B2AR arrestin | PTHR1 ag | RGS4 inh | BRCA1 expr act | D3 ag
CCOC(=O)c1cnc(-c2ccccc2)nc1N1CCOCC1 | 1 | 0% | -3% | -8% | -44% | -2
Cc1ccnc(NCc2cc(Cl)cc(Cl)c2O)c1 | -17 | . | i | . | -9% | -4
COc1ccc(NC(=O)c2cc3ccccc3[nH]2)cc1 | 0 | 5% | -9% | 10% | ? | -5
C/C(=N\NC(=O)CN1CCN(S(=O)(=O)c2ccc(C)cc2)CC1)c1cccnc1 | -52* | 0% | i | -11% | 13% | -17
COC(=O)c1cc(O)cc(OC)c1C(=O)c1c(O)cc(C)cc1O | 1 | 0% | -49% | -33% | 0% | 30*
CN(C)S(=O)(=O)c1ccc(C(=O)/C=C/c2cccnc2)cc1 | -9 | 0% | -35% | -53% | -4% | -7
O=C(NNc1ncc(C(F)(F)F)cc1Cl)c1c(Cl)cccc1Cl | -70* | 7% | 0% | 12% | -84% | -9
CC(C)Cc1cc(CN2CCCC(CO)(Cc3cccc(Cl)c3)C2)[nH]n1 (stereo not given) | -67* | -1% | -48% | 7% | -37% | -20
COc1ccc(-c2csc(C(C)(NC(C)=O)c3ccc(OC)cc3)n2)cc1 (stereo not given) | -51* | . | i | . | -8% | -10
CCOC(=O)c1cc(CC)sc1NC(=O)c1ccc(N2C(=O)CCC2=O)cc1 | 17 | 0% | -9%[57.5 µM] | 10% | -2% | 51*
Cc1noc(C)c1C(=O)OCC(=O)Nc1cccc(S(=O)(=O)N(C)C)c1 | 0 | -1% | i | -13% | 15% | 0
COCCCNC(=O)CSc1nc2c(sc(=S)n2-c2cc(Cl)ccc2OC)c(=O)[nH]1 | 24 | 0% | i | -13% | -5% | 5
CCCS(=O)(=O)c1nc(S(=O)(=O)c2ccc(C)cc2)c(N2CCN(CC)CC2)s1 | -109* | 1% | -16% | 26% | -28% | -19
COc1ccccc1NC(=S)N/N=C/c1ccc(O)cc1 | -7 | 0% | -28% | 0% | 3.2µM* | 2
CCOc1ccccc1-c1nc(-c2cc3ccccc3nc2OC)no1 | 28 | 0% | -25%[57.5 µM] | -9% | -58% | 34*
CCOC(=O)c1cc(OC(=O)c2ccccc2C)n(-c2ccccc2)n1 | . | . | i | -12% | 15% | 1
OC(c1ccc(F)c(F)c1)c1nc(-c2ccc3c(c2)OCO3)cs1 (stereo not given) | 0 | . | i | . | 7% | -11
O=C(NNC(=O)C(c1ccccc1)c1ccccc1)c1ccccn1 | -86* | -1% | i | 15% | -70% | -24
COc1ccc(Nc2nc(N3CCOCC3)nc(N3CCOCC3)n2)c(OC)c1 | -9 | 0% | 15% | 5% | -4% | 1
COc1ccc(C2C(C(=O)c3sc(C)nc3C)=C(O)C(=O)N2CCN2CCOCC2)cc1 (stereo not given) | ? | 0% | i | -22% | 19% | -19
COc1ccc(Cl)cc1NC(=O)CSc1c2c(nc3ccccc13)CCC2 | . | . | i | 0% | . | 4
CC(O)c1cccc(-c2ccc(CN3C[C@]4(CO)O[C@@H](CO)C[C@@H]4S3(=O)=O)cc2)c1 (stereo not given in full) | 3 | 0% | -1% | ? | 2% | 45*
CC1CCN(CC(O)COCCC23CC4CC(CC(C4)C2)C3)CC1 (stereo not given) | -57* | 0% | i | -11% | -46% | -21
CCOC(=O)c1c(C(=O)OCC)c(C)n(N2C(=O)CSC2=S)c1C | -62* | 0% | i | ? | 2% | -2
O=C(NC1CCCCCCC1)c1cc(F)c(F)cc1Cl | -15 | 0% | 2% | -5% | 1.8µM* | 10
SMILES | D3 antag | B2AR arrestin | PTHR1 ag | RGS4 inh | BRCA1 expr act | D3 ag
COc1ccc(OC)c2c1CCC2=O | -52* | 0% | i | 26% | 2% | 3
COc1cc(/C=N/NC(=O)CCn2c3ccccc3c3ccccc32)cc(OC)c1OC | 71 | 0% | -79% | 4% | -43% | 42*
O=C(/C=C/c1ccc(Br)cc1)c1ccc(NC2=NCCCS2)cc1 | -55* | -1% | -93% | -32% | -62% | -27
NC1(C(=O)O)CC1 | -75* | . | -8% | 5%[56.9 µM] | 6% | -48
COc1ccc(C(CC(=O)c2ccccc2)S(=O)(=O)c2ccc(C)cc2)cc1 (stereo not given) | 9 | -1% | -30%[57.5 µM] | -7% | 10µM* | -13
Cc1ccccc1CC1(CO)CCCN(Cc2nc(-c3cccs3)oc2C)C1 (stereo not given) | -104* | 0% | i | -12% | -17% | -2
COc1ccc([N+](=O)[O-])cc1NCc1ccco1 | -5 | 8% | -88% | 2% | -24% | 7
COc1ccc(CN2CCN(c3ccccc3OC)CC2)c(OC)c1 | -100* | -1% | i | -4% | 10% | -5
Cc1cc(Br)ccc1NC(=O)CN(C)C(=O)c1cc(S(=O)(=O)N(C)C)ccc1N1CCCC1 | 5 | -1% | -5% | 2% | -18% | 1
N#C/C(=C/c1ccc(C(=O)O)cc1)C(=O)Nc1ccccc1 | -30 | 0% | -34% | -36% | 0% | -13
N#CCc1nc2ccc(S(=O)(=O)N3CCOCC3)cc2s1 | -20 | 0% | i | -52% | 0% | -14
COCCNc1nc(Oc2ccccc2)c2sccc2n1 | -8 | . | 2% | . | -2% | 0
CC(C)C[C@H](NC(=O)[C@H](Cc1ccccc1)NC(=O)c1cnccn1)B(O)O | . | . | . | . | . | 7
O=C(CCN1C(=O)C2C3C=CC(C4CC34)C2C1=O)Oc1ccc(Br)cc1 (stereo not given) | -15 | 0% | -18% | 21% | 8% | -9
Cc1ccc2c(c1)[C@@H]1CN(C)CC[C@@H]1N2S(=O)(=O)c1ccc([N+](=O)[O-])cc1 | -107* | 0% | -12%[57.5 µM] | -8% | -24% | -14
Cc1cccc(Cn2c(SCc3ccc(C(=O)NCc4cccs4)cc3)nc3ccncc32)c1 | . | . | -8% | -25% | . | -22
COc1ccc2c(c1)c(CC(=O)OCC(N)=O)c(C)n2C(=O)c1ccc(Cl)cc1 | 0 | 0% | -7% | -6% | -5% | 1
CN1CCN(CCC(=O)N2c3ccccc3Sc3ccc(C(F)(F)F)cc32)CC1 | -53* | 0% | i | -4% | 0% | -24
O=C(O)c1ccc(S(=O)(=O)c2ccc(Sc3ccc(C(=O)O)c(C(=O)O)c3)cc2)cc1 | 6 | -1% | i | -8% | 0% | 3
CCN(CC)CCCCN1c2ccccc2Sc2ccccc21 | -107* | -1% | ? | -10% | -78% | -13
COCc1nnc(NC(=O)c2sc3ccccc3c2Cl)s1 | 21 | 0% | -23%[57.5 µM] | -31% | ? | -18
O=C(c1ccco1)N1CCN(C/C=C/c2ccccc2)CC1 | -109* | 0% | -2% | 4%[11.4 µM] | 0% | -20
